Results reported in PMC4336329 (PLoS ONE, 2015).
Hit rate of the full screen: of about 310,000 compounds, about 14,000 (4.5%) showed an effect of 50% or more. The effect is printed as a negative number. The entries come from a sample that favours strong results as a whole.

The molecules below were run against human ether-à-go-go-related gene (hERG) potassium channel (human, UniProt Q12809) (assay: primary screen, population patch clamp on CHO cells stably expressing hERG; higher = less effect of the substance).
Sequence of human ether-à-go-go-related gene (hERG) potassium channel (Q12809 whole entry, looked up): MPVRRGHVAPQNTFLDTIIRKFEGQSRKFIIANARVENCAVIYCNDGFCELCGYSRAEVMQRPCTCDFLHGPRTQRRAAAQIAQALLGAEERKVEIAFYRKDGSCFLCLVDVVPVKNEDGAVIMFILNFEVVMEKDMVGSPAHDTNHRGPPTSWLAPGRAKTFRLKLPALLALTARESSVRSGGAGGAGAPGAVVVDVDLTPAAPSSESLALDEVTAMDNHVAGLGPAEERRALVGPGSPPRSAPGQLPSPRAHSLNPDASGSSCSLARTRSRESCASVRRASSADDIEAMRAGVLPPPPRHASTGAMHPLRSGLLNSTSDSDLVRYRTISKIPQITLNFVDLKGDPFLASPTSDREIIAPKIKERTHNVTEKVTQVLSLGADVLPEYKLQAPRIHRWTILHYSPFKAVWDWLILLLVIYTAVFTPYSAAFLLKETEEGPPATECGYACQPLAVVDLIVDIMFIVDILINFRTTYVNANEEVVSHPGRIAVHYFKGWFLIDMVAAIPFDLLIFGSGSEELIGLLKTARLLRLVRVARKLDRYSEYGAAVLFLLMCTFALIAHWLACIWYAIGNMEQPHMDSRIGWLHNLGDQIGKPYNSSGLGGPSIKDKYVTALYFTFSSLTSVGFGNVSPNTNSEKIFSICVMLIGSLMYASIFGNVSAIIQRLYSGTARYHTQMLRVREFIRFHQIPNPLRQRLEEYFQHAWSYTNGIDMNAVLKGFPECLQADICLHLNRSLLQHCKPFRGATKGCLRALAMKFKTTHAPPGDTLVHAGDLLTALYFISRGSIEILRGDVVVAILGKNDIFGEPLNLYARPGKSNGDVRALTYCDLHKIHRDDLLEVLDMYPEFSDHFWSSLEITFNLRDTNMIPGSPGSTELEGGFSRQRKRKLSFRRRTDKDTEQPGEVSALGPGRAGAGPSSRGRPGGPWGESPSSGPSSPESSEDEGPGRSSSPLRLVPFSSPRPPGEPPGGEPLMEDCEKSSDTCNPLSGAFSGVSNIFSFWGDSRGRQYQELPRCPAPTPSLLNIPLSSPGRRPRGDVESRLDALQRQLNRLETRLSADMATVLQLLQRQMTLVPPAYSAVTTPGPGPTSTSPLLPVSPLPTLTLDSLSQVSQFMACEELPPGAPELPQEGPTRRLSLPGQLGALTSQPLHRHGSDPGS
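Further: peak tail current of the secondary pulse compared with the same well before compound.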

Structure (SMILES) | hERG current change (%, negative = inhibition) at 10uM [%]
C/C(Cl)=C\Cn1c(NCCc2ccccc2)nc2c1c(=O)n(C)c(=O)n2C | -9.3
O=C(O)C(=O)O.O=S(=O)(c1ccc(Cl)cc1)N1CCN(Cc2ccncc2)CC1 | -51.5
O=C(CC(CC(=O)c1ccccc1)c1ccccc1)c1ccccc1 | 0.181
Cc1onc(-c2c(F)cccc2Cl)c1C(=O)N(C)C1CCCCC1 | 2.65
COc1ccc(OC)c2[nH]c(C(=O)N3CCC(C(=O)O)CC3)cc12 | 24.6
Cl.c1ccc(-c2ccccc2OCCOCCN2CCc3ccccc3C2)cc1 | -28.7
COc1cc(/C=N/NC(=O)C(NC(=O)c2ccccc2)c2n[nH]c(=O)c3ccccc23)ccc1OCC(N)=O (centres unmarked) | 5.88
Cc1cccc(CSCc2ccc(C(=O)NC3CCCC3)o2)c1 | -55.5
Cc1ccc(S(=O)(=O)N2CCC(=O)N(CCOC(=O)Nc3cccc(Cl)c3)CC2)cc1 | -65.7
COc1ccccc1NC(=O)C1CCCN(c2nc(C)cc(C)n2)C1 (centres unmarked) | -10
Cc1cc(C)c(C(=O)N(CCN(C)C)CC2CCCN(Cc3ccccc3F)C2)o1 (centres unmarked) | 7.61
COc1ccccc1Oc1ccc(S(=O)(=O)N2CCN(C)CC2)cc1 | -1.98
CC1(C)CC(=O)/C(=C(/O)Cc2ccccc2)C(=NCCc2ccccc2)C1 | -45.2
CCOC(=O)C1CCN(CCCSc2ccc(Cl)cc2)CC1.Cl | -72.7
CCN(CC)S(=O)(=O)c1ccc(Cl)c(C(=O)NC2CCN(Cc3ccccc3)CC2)c1.Cl | -28.8
COC(=O)N1C(=O)[C@](c2ccccc2)(C(C)C)N1C(=O)OC | 12.2
O=c1[nH]c(N2CCN(Cc3ccccc3)CC2)nc2c1CCC2 | 18.9
COc1cc2ncnc(NCc3ccc(F)cc3)c2cc1OC | -52.5
CCc1ccc(NC(=O)C2CCN(S(=O)(=O)c3ccc4c(c3)NC(=O)C(C)S4)CC2)cc1 (centres unmarked) | 19.2
COc1ccc(CNC(C)Cc2cccs2)cc1 (centres unmarked) | -2.79
Cl.O=C(CN1CCCC1)Nc1cccc(Cl)c1 | -3.66
O=C(COc1ccccc1)NCCc1nc2ccccc2[nH]1 | -6.21

Structure (SMILES) | hERG current change (%, negative = inhibition) at 10uM [%]
COCCn1c(N)c(N(Cc2ccccc2)C(=O)c2ccc3ccccc3c2)c(=O)[nH]c1=O | 7.55
CCNC(=O)O/N=C(\C)c1sc(-c2ccccc2)nc1C | -11.2
CC(C)Cn1c(N)c(C(=O)CSc2ncccn2)c(=O)n(C)c1=O | 6.81
CCCNC(=S)Nc1ccc(Oc2ccccc2)cc1 | -10.8
O=C(c1cc2ccccc2s1)N1CCN(c2ccccn2)CC1 | -11.5
CC1=C/C(=N\NC(=S)NCCc2ccccc2)CC(C)(C)C1 | -4.83
Br.CCOC(=O)CN1C2=NCCN2c2ccccc21 | 18.1
Nc1ncc(CN2CCCC(C(=O)Nc3ccc(-c4ccco4)cc3)C2)cn1 (centres unmarked) | -17.8
COCCN(C(=O)CCC(=O)Nc1cc(C)on1)C(C(=O)NC1CCCC1)c1ccccc1C (centres unmarked) | 14.7
CC(=O)Nc1sc(C)c(C)c1C(=O)OCC(=O)N(CC(C)C)c1c(N)n(Cc2ccccc2)c(=O)[nH]c1=O | -1.37
COc1ccccc1NC(=O)C1CCCN(c2cc(C)nc3ncnn23)C1 (centres unmarked) | -20.8
Cc1nc(N2CCN(c3ccccn3)CC2)c2c(C)c(C(=O)Nc3ccc(F)c(Cl)c3)sc2n1 | 14.2
COc1cccc(C(=O)Nc2cccc(NC(C)=O)c2)c1 | -8.39
COc1ccc(C)cc1NC(=O)CSc1nnc(COc2ccccc2)n1Cc1ccco1 | -9.46
COc1ccccc1NC(=O)CSc1nc(=O)n(CCN(C)C)c2c1CCCC2 | -40.4
COc1cc2c(cc1O)CC1c3c(cc(O)c(OC)c3-2)CCN1C (centres unmarked) | -59.2
C/C(=N/Nc1ccnc2cc(Cl)ccc12)c1ccc(O)cc1 | -6.2
Cc1cc(C)c(C)c(OCCOCCNCc2ccccc2)c1.O=C(O)C(=O)O | -54.2
CN(C)C=Nc1ncc2c3ccccc3n(CCN(C)C)c2c1C#N | -15.7
COc1cccc(CN(C)C(=O)c2cccc(OC3CCN(C4CCCC4)CC3)c2)c1 | -55.1
COc1ccc(N(CC(=O)NCCOc2ccccc2)S(=O)(=O)c2ccc(C)cc2)cc1 | -54.8
Cc1ccc(NC(=O)CSCC(=O)OC(C)C(=O)Nc2ccc(S(N)(=O)=O)cc2)c(C)c1 (centres unmarked) | 5.08
